Experimental data published in the supplement of paper PMC3334620.
The full ranking holds about 33,000 sequences; the median of “E-score (-0.5 to 0.5)” is about -0.041, and the highest 2% start at about 0.37. This is one part of a sample in which the highest values are shown more often than they occur.

biological target: T1, Ecm22 (UniProt Q05958); test: PBM E-score (8-mer binding enrichment) (E-score (-0.5 to 0.5)); higher = stronger / more preferred TF binding; conditions: protein concentration: 200 nM; construct: GST-full length
T1 sequence: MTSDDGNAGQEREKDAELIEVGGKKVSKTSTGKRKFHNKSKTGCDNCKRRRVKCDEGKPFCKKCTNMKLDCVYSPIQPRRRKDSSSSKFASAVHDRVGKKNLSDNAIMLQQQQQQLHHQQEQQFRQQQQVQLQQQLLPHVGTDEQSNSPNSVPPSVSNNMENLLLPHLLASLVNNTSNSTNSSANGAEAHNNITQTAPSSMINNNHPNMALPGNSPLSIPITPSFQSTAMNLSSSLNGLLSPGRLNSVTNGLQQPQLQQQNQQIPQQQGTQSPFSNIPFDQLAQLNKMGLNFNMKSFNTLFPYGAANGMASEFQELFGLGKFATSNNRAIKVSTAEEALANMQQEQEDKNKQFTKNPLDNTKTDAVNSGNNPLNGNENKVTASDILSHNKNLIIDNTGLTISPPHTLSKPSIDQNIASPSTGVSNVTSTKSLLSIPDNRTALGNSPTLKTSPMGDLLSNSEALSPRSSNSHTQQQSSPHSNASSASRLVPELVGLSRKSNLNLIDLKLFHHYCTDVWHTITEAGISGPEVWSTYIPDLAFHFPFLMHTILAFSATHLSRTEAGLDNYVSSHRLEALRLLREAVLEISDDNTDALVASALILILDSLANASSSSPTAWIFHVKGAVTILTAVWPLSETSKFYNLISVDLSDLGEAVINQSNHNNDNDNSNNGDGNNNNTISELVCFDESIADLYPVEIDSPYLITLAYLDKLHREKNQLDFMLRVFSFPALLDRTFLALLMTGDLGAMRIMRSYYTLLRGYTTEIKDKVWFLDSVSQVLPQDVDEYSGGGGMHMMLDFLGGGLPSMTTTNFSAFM
How it was run: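 Bound GST-tagged yeast transcription factors, applied at about 100-200 nM to double-stranded universal all-10-mer Agilent arrays, were detected with fluorescent anti-GST. Scans were normalised with masliner. A modified Wilcoxon-Mann-Whitney statistic, the E-score, was assigned to each ungapped eight-base word pooled with its reverse complement by the Universal PBM Analysis Suite.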

Row | Sequence | PBM E-score
1 | CATAACAC | 0.0539
2 | CGCCCGAA | 0.0388
3 | ACCAGCTA | -0.0229
4 | AGCGGTGC | 0.0264
5 | CTAGTTAA | -0.153
6 | GACGCCCC | -0.0249
7 | AGGGTACC | -0.323
8 | AGACGAAT | 0.0921
9 | ACGAGATC | 0.433
10 | GGTATGGA | -0.15
11 | GGTTACCA | 0.0711
12 | CGGAAACG | 0.269
13 | AAACGGAC | 0.307
14 | AAACGATC | 0.423
15 | AAAGCTCT | -0.258
16 | CTAACCGA | 0.372
17 | CAAACGGA | 0.202
18 | AAATCGTG | 0.0433
19 | CAATCGTC | -0.0527
20 | AGATAGCT | -0.0945
21 | AGTACCTC | -0.19
22 | AGAAACGG | 0.272
23 | ACGCCGTG | -0.146
24 | CCTTTACG | 0.329
25 | CCACCAAA | -0.13

Row | Sequence | PBM E-score
26 | ATCATACG | 0.404
27 | TGAACGAA | 0.434
28 | AGGAACAG | -0.257
29 | GACGTCTA | -0.23
30 | ATCGGGCA | -0.122
31 | CCCGGCAC | -0.159
32 | TGTACGAA | 0.48
33 | GGTCGTAA | 0.417
34 | AAAGAAGT | -0.0866
35 | GCAGTGCC | -0.179
36 | CCCTTCCA | -0.32
37 | CTTCTTCA | -0.341
38 | CGTTTATC | 0.42
39 | CGTTCGGA | 0.274
40 | ATAGCCCC | -0.223
41 | CAACGATA | 0.263
42 | CCTTTTCC | 0.055
43 | AGTAGTCG | 0.238
44 | AGTGGGCG | -0.167
45 | ACGATACG | 0.383
46 | CTAAGGGA | 0.0248
47 | CGTCGTCA | 0.0778
48 | AAGTGCAA | -0.0854
49 | AGCGCTGC | -0.158
50 | ATAGTATG | 0.0828

Row | Sequence | PBM E-score
51 | CCATACGG | 0.345
52 | AATTCTAT | -0.104
53 | AACATCCG | 0.158
54 | GAGTCGCA | 0.133
55 | TACGATCA | 0.443
56 | ACTTCGTC | 0.00917
57 | CGTTCCCC | 0.428
58 | AGTTACGC | 0.071
59 | CACGACAA | 0.09
60 | AACGACCC | 0.386
61 | CCCTCCAG | -0.206
62 | GCCCCCCA | -0.365
63 | ACGCCCAG | -0.143
64 | TAAGAAGA | 0.0914
65 | CATAAACC | -0.0464
66 | AGTTCCCC | -0.0578
67 | CCGCGACG | 0.0789
68 | CTTCGTAC | 0.477
69 | GTTAGACA | -0.137
70 | ATATCAAC | -0.103
71 | GGGTACAA | -0.0303
72 | ACGGCGAC | 0.21
73 | AGTTCCAG | -0.172
74 | GACGACTC | -0.0985
75 | AGGACCAA | -0.168

Row | Sequence | PBM E-score
76 | ATTACTTC | -0.0783
77 | CTAAGAAG | -0.0845
78 | CCTCGCTC | 0.372
79 | GGATCGGA | 0.159
80 | AAACGGTG | 0.376
81 | CCTCGTGC | 0.0902
82 | AACGATTC | 0.377
83 | GCGTTTCA | -0.0209
84 | CCTCGGCA | 0.165
85 | GATATGCC | -0.108
86 | AAATCGTA | 0.393
87 | CGTTCCAG | 0.418
88 | CGCGGAGC | 0.116
89 | AAGTATAC | 0.255
90 | AATTCAGA | -0.0476
91 | CCGGAACA | -0.0629
92 | CTGAACGC | 0.023
93 | AAGCTCGT | 0.38
94 | CTATCGAA | 0.0456
95 | GACTCGAA | -0.121
96 | CAAATGCC | -0.27
97 | AGGCTCTC | -0.162
98 | AGCAACGG | 0.203
99 | AGCTGAAA | -0.106
100 | CGTACCCA | 0.406

Row | Sequence | PBM E-score
101 | GGTAACAC | -0.135
102 | TAAAGCGA | 0.213
103 | GGACGATA | -0.213
104 | CTAAACAG | -0.109
105 | CACGATAG | -0.065
106 | ACATTCGA | 0.0496
107 | GTCTCGGA | 0.242
108 | CTTACGAC | 0.394
109 | CCTCTAAA | -0.193
110 | CGAAGCAG | 0.147
111 | AGCGGGTG | -0.186
112 | GAGTACGC | -0.0338
113 | AGCCAATG | -0.141
114 | TATGATGA | 0.00697
115 | AAGGTGTA | -0.0872
116 | AAAATACC | 0.0602
117 | CCCTCGGA | 0.211
118 | TCAAACAA | -0.155
119 | ACCCGAAA | 0.14
120 | ATGTATAA | 0.0604
121 | ATTCTAAA | 0.095
122 | CAGGGTGA | -0.192
123 | TACGAGGA | 0.466
124 | AAACGGGT | 0.319
125 | GCCTTTAA | -0.198

Row | Sequence | PBM E-score
126 | AGATGGCG | -0.102
127 | ACGAGAAC | 0.4
128 | CACGAATA | 0.117
129 | CTACGACC | 0.413
130 | ACGAGCAG | 0.383
131 | CCCGTCCG | -0.309
132 | CTACGAAA | 0.302
133 | CCTAGAAG | -0.187
134 | GGCAACGA | 0.417
135 | CCTTACTA | 0.0754
136 | ACGTACGC | 0.239
137 | CGGCATCA | 0.0766
138 | ATACGGTG | 0.388
139 | GCGAGGAC | 0.0393
140 | GTTCGTAA | 0.427
141 | AATACGAC | 0.429
142 | CCTGTGTA | 0.00294
143 | CGCGGCAC | 0.0802
144 | ACCGTAGG | -0.172
145 | GAATCGAC | 0.163
146 | TAATACGA | 0.437
147 | ACAACGAA | 0.257
148 | CCGACAAA | 0.0481
149 | CGTTTACC | 0.435
150 | ACGAGTGG | 0.331

Row | Sequence | PBM E-score
151 | CCTACAGC | -0.318
152 | GCTGCGAA | 0.0942
153 | ACTCGTCA | 0.0424
154 | CGTACCCC | 0.453
155 | CACAGTTC | -0.0557
156 | ACCCCCCT | -0.25
157 | AACGACTA | 0.372
158 | CGACTGAG | 0.0682
159 | AGCATCGG | -0.0521
160 | AAGCTGCA | -0.0356
161 | AACCCTTG | -0.0616
162 | ACGCGGTG | -0.00032
163 | CGCAACGA | 0.448
164 | ACGTATAA | 0.412
165 | GTGAACGA | 0.426
166 | GAAATTGC | 0.0049
167 | ACGTACGA | 0.441
168 | AAAGGTCG | 0.00556
169 | GAAACAAA | -0.0214
170 | AGATACGG | 0.28
171 | TTCCACAA | -0.0103
172 | ACCGTCGA | -0.216
173 | CTTACGAA | 0.391
174 | CCCTGGAC | -0.193
175 | CACGAGTG | 0.106

Row | Sequence | PBM E-score
176 | CACATACG | 0.335
177 | CGGTACGC | 0.315
178 | ACACGATC | 0.0695
179 | AATATCTA | -0.0604
180 | AAGCCGTC | -0.0956
181 | AAACGGCT | 0.259
182 | AACGAAAG | 0.399
183 | CGCCTTTC | 0.0685
184 | CGGTCGTC | -0.0294
185 | GCTCGTCC | -0.109
186 | ATCGTAAT | 0.263
187 | ATACGGAA | 0.374
188 | ATCGTAGC | 0.385
189 | CATACGCC | 0.182
190 | GGGTCGGA | 0.135
191 | CAGGGCAA | -0.227
192 | CTTCTGTC | -0.199
193 | ACGTAAGA | 0.105
194 | ACACGAGG | 0.324
195 | GCAGGCCA | -0.00078
196 | ATGACGGC | -0.236
197 | ATCGTTTG | 0.414
198 | AGGAGGCA | -0.294
199 | CATTACGA | 0.289
200 | AGTCGTAT | 0.46

Row | Sequence | PBM E-score
201 | CTCGTTCA | 0.47
202 | ATGACTTG | -0.136
203 | CGTATGTC | 0.342
204 | AGCCACGC | -0.14
205 | GGTTTATA | 0.152
206 | ATGGACTG | -0.151
207 | ACTTTAGG | -0.0481
208 | CCGTATAA | 0.473
209 | CACGTTCA | -0.131
210 | AGTATAGA | 0.16
211 | CCGGCCGA | -0.113
212 | ACCTAGAG | -0.00033
213 | ACGAACGT | 0.307
214 | CTCGTTGC | 0.445
215 | ACCTCACA | -0.106
216 | AAGTACGC | 0.0885
217 | GATTTGAC | 0.202
218 | AAGTGGCC | -0.248
219 | CCACCGGG | -0.108
